Only some compounds are listed: those with a hit (about 6.5% of all), similar ones and a draw of the others.
Giardia kill: Giardia lamblia killing; Giardia lamblia trophozoite viability; activity change, % at 7.66 µM, hits read low; actives 0.15% (n = 340,000); AID 540267; in the data active = activity change below about -80%; inconclusive = between about -30% and that limit;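 note: parasites exposed to compound for two days anaerobically before the ATP read; % is set by controls: 0 for no effect and ±100 for the full control effect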
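ATP-content bioluminescence gauges trophozoite survival. Cells (100/well) receive compound and incubate anaerobically for 48 hrs at 37 deg C; detection reagent follows for 15-30 min at room temperature.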
IL-1B inflam inh: inhibitors of inflammasome signaling (IL-1 beta secretion). activity change, % at 57.5 µM. actives 4.7% (n = 360,000). THP-1 LPS/ATP IL-1B secretion, AlphaLISA, 16 h; active compounds read low; in the data active = activity change below about -50%; inconclusive = mostly about -30% to -49%; note: % is set by controls: 0 for no effect and ±100 for the full control effect
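Secreted IL-1B measured by AlphaLISA bead assay after 16 h compound exposure of THP-1 cells; compounds (final up to 57.5 uM) added 1 h before LPS (250 ng/mL) and ATP (1.25 mM) stimulation; lower signal means less secretion.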
TGFb SMAD3 inh: blocks TGF-b signaling. AID 588855. actives 1.2% (n = 410,000). HepG2 CAGA-GFP TGF-b/SMAD3 reporter, GFP fluorescence, 18 h; TGF-beta stimulated, 500 pg/mL final. Potency, µM (highest dose often 46.1 µM), inactives show at the top dose activity, negative = inhibition, hits mostly inhibitors; note: potency is the fitted concentration of half-maximal effect; % is set by controls: 0 for no effect and ±100 for the full control effect; nearly all actives have a fitted effect of over 65% in size
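HEPG2 CAGA-GFP reporter cells (1000/well, DMEM with 1% FBS) received compounds, then recombinant TGF-beta at 500 pg/mL final for 18 hours at 37 degrees C. Per-cell GFP summed per well was normalised to unstimulated and stimulated DMSO controls before curve fitting.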
HepG2 viability: HepG2 cytotoxicity, counter-screen for TGF-b inhibitors. HepG2 CAGA-GFP viability, ATP luminescence, 18 h. actives 0.76% (n = 410,000). Potency, µM (titrated, usually from 46.1 µM), without a hit: top-dose activity change, negative = cytotoxicity, hits mostly cytotoxic; note: potency is the fitted concentration of half-maximal effect
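CellTiter-Glo luminescence gave cytotoxicity after 18 hours at 37 degrees C. The cells were HepG2 CAGA-GFP in 1% FBS DMEM, stimulated with 500 pg/mL TGF-beta after compound addition. %Activity was normalised to no-cell wells (complete cell-killing) and DMSO (no toxicity), and curves were fitted and classified.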
HT1080 IDH1KD tx: toxicity to HT-1080 IDH1 knockdown cells (counter line) | HT-1080 IDH1 knockdown viability, ATP luminescence, 48 h | AID 686971 | actives 2% (n = 360,000) | Potency, µM (doses to about 46.1 µM), inactives show at the highest dose activity, negative = toxicity, usual class: cytotoxic;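 note: potency is the fitted concentration of half-maximal effect; 0% = DMSO wells and -100% = cell-free medium wells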
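Using the IDH1-knockdown HT-1080 line run in the same batch and compound series as the NT line, viability after 48 h at 37 °C was determined by CellTiter-Glo luminescence and expressed as % activity.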
HT1080-NT tox: kills 2HG-producing HT-1080-NT fibrosarcoma cells. actives 1.6% (n = 360,000). HT-1080-NT fibrosarcoma viability, CellTiter-Glo ATP luminescence, 48 h. Potency, µM (titrated, usually from 46.1 µM), for inactives: top-dose activity, negative = less viability, usual class: cytotoxic;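 note: NT is the 2HG producing partner of a matched IDH1 knockdown line; potency is the fitted concentration of half-maximal effect; 0% = DMSO-treated cells and -100% = media-only wells without cells; nearly all actives have a fitted effect of over 55% in size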
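A 48-hour cytotoxicity screen used HT-1080-NT cells plated 2 hours before compound delivery. ATP-based CellTiter-Glo luminescence measured viability, normalized to DMSO and no-cell controls.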
An asterisk follows results filed as active; ? = inconclusive; / = not tested or not shown. Unless noted, calls come from the whole dose curve; as a rule, active = well fitted curve in the direction sought with a large enough effect; inconclusive = small, poorly fitted or top-dose-only effect, or another doubt; inactive = no such curve, though single readings can be large; an effect the other way counts as inactive or inconclusive.

SMILES	Giardia kill	IL-1B inflam inh	TGFb SMAD3 inh	HepG2 viability	HT1080 IDH1KD tx	HT1080-NT tox
COc1ccc(C)cc1NC(=O)CNC(c1ccccc1)c1ccc(C)cc1 (stereo not drawn)	?	115	?	-11%	5.2µM*	?
CN(C)c1nc(=NCc2ccco2)ss1	?	-89*	0.32µM*	-74%	-6%	-3%
Cc1oc(-c2ccc(C(F)(F)F)cc2)nc1CN(Cc1ccccn1)C[C@@H]1CCC(=O)N1	-10	18	0%	-13%	-2%	1%
CCCCn1c(-c2ccc(F)c(F)c2)nc2cc3[nH]c(=O)c(C(C)C)nc3cc21	-24	-19	?	-22%	-21%	?
COc1ccc(OC)c(C2CC(=O)Nc3ccc4ccccc4c32)c1 (stereo not drawn)	/	/	-28%	-37%	/	/
COc1ccc(-n2c(-c3ccc(Br)cc3)c[n+]3c2CCC3)cc1	8	-67*	8%	0%	?	?
O=C(Nc1ccc(OC(F)F)cc1)c1ccccn1	4	2	-4%	-14%	2%	5%
O=C1CC(Sc2nnnn2C2CCCCC2)C(=O)N1c1ccccc1 (stereo not drawn)	-17	4	?	-82%	5µM*	?
COc1ccc(Nc2nnc(SCC(=O)Nc3cc(C)on3)s2)cc1	-6	18	-23%	21%	-8%	-15%
Cc1ccc2c(c1)nnn2C1CCN(S(=O)(=O)c2ccc(C(=O)N(C)C3CCCCC3)cc2)CC1	18	-73*	17%	-9%	-16%	-3%
Cc1cccc(OCC(=O)NCC2CCCO2)c1C (stereo not drawn)	0	-6	-14%	0%	1%	5%
Cc1nc(N2CCCCC2)sc1C(=O)c1cccc([N+](=O)[O-])c1	-19	-103*	-15%	10%	0%	-12%
COc1ccc(CCNc2oc(COc3ccc(F)cc3)nc2C#N)cc1	4	-25	16µM*	-43%	-24%	-29%
CCO[C@@H]1OC(C(=O)N2CCN(Cc3ccc4c(c3)OCO4)CC2)=C[C@H](C2CCCCC2)[C@H]1CCCO	-23	-60*	?	-1%	-16%	-16%
Cc1cc(OC(C)C(=O)N2CCN(c3ccc(F)cc3)CC2)c2c(C)cc(=O)oc2c1 (stereo not drawn)	?	28	1%	7%	15%	15%
Cc1ccc(C)c(C(=O)CN2C3=NCCCN3c3ccccc32)c1	-1	-66*	-13%	-50%	?	?
Cc1ccc2occ(CC(=O)Nc3ccc(Cl)c(C(F)(F)F)c3)c2c1	/	/	?	13µM*	/	/
Cc1cc(=O)oc2cc(OCC(=O)OCC(=O)N3CCC(C)CC3)ccc12	24	-60*	26%	72%	2%	-9%
O=C(Nc1ccc(N2CCN(C(=O)c3ccccc3)CC2)cc1)c1ccc(Br)o1	7	-54*	?	6%	6%	2%
CC(C)(C)c1ccc(C(=O)NCC2CCCN2S(=O)(=O)c2ccccc2)cc1 (stereo not drawn)	-8	-57*	-18%	-14%	-14%	?
Cc1noc(C(=O)Nc2cc(Cl)ccc2O)c1Cl	20	64	-22%	-27%	-2%	-23%
CON(c1nc(Cl)nc(N(C)C)n1)S(=O)(=O)c1ccccc1Cl	4	-4	?	6%	-22%	-24%
COc1ccc(N(C)S(=O)(=O)c2cccc(C(=O)N3CCN(Cc4ccc5c(c4)OCO5)CC3)c2)cc1	-21	-68*	?	-38%	-20%	-1%
CC(=O)c1ccc2c3c(ccc([N+](=O)[O-])c13)CC2	/	-21	2%	-12%	4%	2%
CCc1ccc(NC(=O)c2cc(S(=O)(=O)NC3CCCC3)ccc2F)cc1	/	/	?	-70%	/	/
CC(C)N1C(=O)/C(=C\c2nc3ccccc3c(=O)n2-c2ccccc2)c2ccccc21	-3	-106*	-15%	-22%	?	?
Oc1ccc(Cl)cc1C1C=C(c2ccc3c(c2)OCO3)NC(c2ccc(Br)cc2)N1 (stereo not drawn)	-7	/	-16%	-11%	/	/
CCCC(O)(c1ccc(Br)cc1)C(CN1CCOCC1)c1ccc(Cl)cc1 (stereo not drawn)	-3	-84*	?	-54%	?	?

Assay outcomes from PubChem BioAssay.
